# Source: PubChem BioAssay AID1851 (National Center for Advancing Translational Sciences (NCATS), 2009)
# Among all 16,000 compounds or so, about 5,800 (36%) were called active. Not shown: some 23% with an inconclusive outcome. This is one part of the list. Unmarked numbers belong to inactive results. The call rests on the fitted dose curve; in most records, active means well fitted curve in the direction sought with a large enough effect; inconclusive means small, poorly fitted or top-dose-only effect, or effect the other way; inactive means no such curve, though single readings can be large or run the other way.
# Molecular target: Cytochrome P450 2C19 (Homo sapiens) (UniProt P33261)
# Assay: Cytochrome panel assay with activity outcomes
# Conditions: recombinant CYP, pro-luciferin dealkylation, luminescence, p450-cyp2c19; series mostly up to 57.1 µM
# On the % scale 0 is the no-effect control and ±100 the full control effect.
# Sequence of Cytochrome P450 2C19 (Homo sapiens) (P33261 whole entry, looked up): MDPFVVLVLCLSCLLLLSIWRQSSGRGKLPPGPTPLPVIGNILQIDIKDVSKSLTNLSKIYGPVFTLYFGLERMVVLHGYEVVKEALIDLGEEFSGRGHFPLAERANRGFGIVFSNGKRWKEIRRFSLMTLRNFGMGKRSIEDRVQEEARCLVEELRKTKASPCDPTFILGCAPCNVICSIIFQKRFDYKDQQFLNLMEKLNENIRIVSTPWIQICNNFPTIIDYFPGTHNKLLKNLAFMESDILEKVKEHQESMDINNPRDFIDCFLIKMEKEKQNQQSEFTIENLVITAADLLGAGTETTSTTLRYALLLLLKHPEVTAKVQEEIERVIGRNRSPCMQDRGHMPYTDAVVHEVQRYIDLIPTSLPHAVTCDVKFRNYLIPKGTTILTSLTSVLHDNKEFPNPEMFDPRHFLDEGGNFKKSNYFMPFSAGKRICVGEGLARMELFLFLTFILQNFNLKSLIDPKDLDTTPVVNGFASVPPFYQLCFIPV
Structure (SMILES),AC50,"activity, negative = inhibition"
O=c1[nH]c(=O)n([C@@H]2C[C@H](O)[C@H](CO)O2)cc1C(F)(F)F,inactive,–
Brc1cc2c(cc1/C=N/Nc1nc(N3CCCC3)nc(N3CCOCC3)n1)OCO2,7.94 µM (active),–
CCN1C(=O)[C@H]2[C@H]3[C@H](O)[C@H](O)C/C(=N/O[C@@H]4O[C@@H](COC(C)=O)[C@@H](OC(C)=O)[C@@H](OC(C)=O)[C@H]4OC(C)=O)[C@H]3CC[C@@H]2C1=O,–,16.6% [at 11.4 µM]
COc1ccc2cc3cc(C(=O)NCc4ccccn4)oc3nc2c1,inactive,–
Cc1ccccc1Oc1ncnc2sccc12,3.55 µM (active),–
Cc1ccc(S(=O)(=O)N2CCC(C(=O)NCCCOC(C)C)CC2)cc1,inactive,–
CCCn1c(=O)c2[nH]c(C3CCCC3)nc2n(CCC)c1=O,inactive,–
Cc1cc(C)n2nc(SCN3C(=O)c4ccccc4C3=O)nc2n1,2.51 µM (active),–
COc1ccc(Oc2ncc3nc(CCc4ccccc4)c(=O)n(C)c3n2)cc1,10 µM (active),–
O=C(NCc1ccccc1)C(c1cccs1)N(Cc1cccs1)C(=O)c1cnccn1 (stereo unspecified),3.55 µM (active),–
CN(/C=C/C(=O)C(F)(F)F)Cc1ccccc1,8.91 µM (active),–
CC(C)(C)N1C(=O)[C@H]2[C@@H]3[C@H](O)[C@H](O)CC(=O)[C@H]3CC[C@H]2C1=O,–,-4.03% [at 11.4 µM]
COc1ccccc1CNc1nc(-c2cccc(C#N)c2)nc2ccccc12,3.98 µM (active),–
O=C(c1cc(O)c(O)c([N+](=O)[O-])c1)c1ccccc1F,inactive,–
O=C(O)c1c[nH]c2c(ccc3[nH]cc(C(=O)O)c(=O)c32)c1=O,–,-8.42% [at 11.4 µM]
COc1ccc(C(=O)C(OC(=O)CNC(=O)c2ccco2)c2ccccc2)cc1 (stereo unspecified),10 µM (active),–
Cc1ccc(S(=O)(=O)N[C@@H](CCc2ccccc2)CC(=O)C(C)(C)C)cc1,1.58 µM (active),–
Cc1c2c(nc3ccccc13)-c1cccc(=O)n1C2,inactive,–
Cc1ccc(OCC(=O)N/N=C\c2c(C)n(C)c3ccccc23)c([N+](=O)[O-])c1,8.91 µM (active),–
COc1ccc(C(=O)NNC(=O)CSc2nnc(COc3ccc4ccccc4c3)n2C)cc1,inactive,–
CCCCOC1(c2ccccc2)OC(=O)c2ccccc21 (stereo unspecified),6.31 µM (active),–
Cc1cc(Cc2cc(C)cc(C(C)(C)C)c2O)c(O)c(Cc2cc(C)cc(C(C)(C)C)c2O)c1,3.16 µM (active),–
Cc1ccc(S(=O)(=O)CC#CCOC(=O)c2ccc([N+](=O)[O-])cc2)cc1,7.94 µM (active),–
Fc1ccc(Nc2ccnc(-c3ccccc3C(F)(F)F)n2)cc1,10 µM (active),–

Structure (SMILES),AC50,"activity, negative = inhibition"
c1ccc2c3c([nH]c2c1)[C@@H]1[C@H]2CC[C@H]([C@H]4CCCN[C@H]42)N1CC3,inactive,–
N#CCCn1c(=O)c(CCc2ccccc2)nc2cnc(Nc3ccccc3)nc21,inactive,–
C[N+](C)(C)/N=C\c1ccc(O)c(O)c1,–,12.7% [at 11.4 µM]
Cn1cc(/C=N/n2cnc3scc(-c4ccccc4)c3c2=O)c2ccccc21,8.91 µM (active),–
Cn1c(SCC(=O)N2CCN(S(=O)(=O)c3ccccc3)CC2)nc2ccccc21,15.8 µM (active),–
O=C(O)[C@@H]1[C@H](C(=O)O)[C@H]2C(=O)C=C[C@H]1N2Cc1ccccc1,–,2.25% [at 11.4 µM]
Clc1ccc(Cc2nc(-c3cccnc3)no2)cc1,1.78 µM (active),–
COc1cc(C2C(C(=O)OCCC#N)=C(C)NC3=C2S(=O)(=O)c2ccccc23)cc(OC)c1OC (stereo unspecified),20 µM (active),–
CC1CC(C)CN(C(=O)CNS(=O)(=O)c2ccc(Br)s2)C1 (stereo unspecified),4.47 µM (active),–
O=C(Nc1cccc(Cl)c1)N1CCN2C(=O)c3ccccc3C12c1ccccc1 (stereo unspecified),2.24 µM (active),–
CC1(C)CCCN(C(=O)c2coc(=O)c(Br)c2)C1,inactive,–
CCCC(=O)Nc1nc2n(n1)C(c1ccccc1)CC(=O)N2 (stereo unspecified),inactive,–
O=c1cnc2cnc(N3CCOCC3)nc2n1C1CC1,inactive,–
NC(=NCCC[C@H](N)C(=O)O)NO,inactive,–
COc1cccc(-c2cc(NCc3ccc(OC)cc3OC)ncn2)c1,5.01 µM (active),–
CC(C)c1nnc(-c2ccc(Cl)cc2)c(N(C)C)n1,2.51 µM (active),–
CCOC(=O)C1=C(c2ccccc2)N=c2s/c(=C\c3ccco3)c(=O)n2C1c1cccs1 (stereo unspecified),2.24 µM (active),–
O=S(=O)(C=C(c1ccccc1)c1ccccc1)c1ccccc1,2.82 µM (active),–
CCOc1ccc(N/N=C(/C#N)C(N)=O)cc1,4.47 µM (active),–
CN1CCC(N(C)C(=O)CCc2nc3ccccc3c(=O)[nH]2)CC1,inactive,–
CCCC[C@@H]1C[C@H]1C(NC(=O)c1cccs1)c1ccc(Cl)cc1 (stereo partly specified),0.0794 µM (active),–
COc1ccc(Nc2ncc(C(=O)N3CCN(Cc4ccccc4)CC3)c3ccccc23)cc1,2 µM (active),–
O=C1CCc2cc(OCCCCc3nnnn3C3CCCCC3)ccc2N1,inactive,–
CC(=O)Nc1c(I)c(C(=O)N[C@H]2[C@@H](O)[C@H](O)[C@H](CO)O[C@@H]2O)c(I)c(N(C)C(C)=O)c1I,–,12.2% [at 25.6 µM]

Structure (SMILES),AC50,"activity, negative = inhibition"
CCC(NC(=O)C1(C)CC1(Br)Br)c1ccc(C)cc1 (stereo unspecified),2.51 µM (active),–
Cc1nn(Cc2c(Cl)cccc2Cl)c(C)c1NC(=O)c1cnn2c(C(F)F)cc(-c3ccccc3)nc12,7.08 µM (active),–
c1ccc(C(c2ccccc2)N2CCCC3(CCNCC3)C2)cc1,inactive,–
O=C(NCc1ccccc1)C12CN(Cc3ccccc3)CC1C(c1cccc([N+](=O)[O-])c1)=NO2 (stereo unspecified),2.51 µM (active),–
CC(=O)ON(C(C)=O)S(=O)(=O)c1ccc(Cl)cc1,inactive,–
Cc1cccc(NC(=O)CCSc2nc(C)cc(C)n2)c1,4.47 µM (active),–
CC(C)N1CCN(c2ccc(OC[C@@H]3CO[C@@](Cn4cncn4)(c4ccc(Cl)cc4Cl)O3)cc2)CC1,inactive,–
CNCCCCCCCCSc1nc(C(C)C)ccc1C(=O)c1cccs1,15.8 µM (active),–
CCOC(=O)c1cnn(CCOC(=O)C(C)(C)C)c1NC(=O)C(C)(C)C,14.1 µM (active),–
O=C(c1c(O)c2ccc(Cl)cc2[nH]c1=O)C1CC1,inactive,–
CCNc1ncc2nc(-c3ccc(F)cc3)c(=O)n(C[C@H]3CCCO3)c2n1,inactive,–
O=c1[nH]c2cc([N+](=O)[O-])c([N+](=O)[O-])cc2[nH]c1=O,inactive,–
C[C@@H](CCC(=O)O)C(=O)O,–,30.5% [at 11.4 µM]
C=CCOC(=O)/C(=C\c1cccc2ccccc12)NC(=O)c1ccccc1,0.398 µM (active),–
COc1ccc2c(c1)Cc1sc(NC(=O)c3ccco3)nc1-2,14.1 µM (active),–
CN(C)c1oc(-c2ccccc2)nc1C#N,15.8 µM (active),–
COc1ccc(NC(=O)C2CCN(C(=O)c3cccs3)CC2)c(OC)c1,inactive,–
O=C(O)c1c(-c2c3ccc(=O)cc-3oc3cc(O)ccc23)cc2ccccc2c1-c1ccccc1,–,25.6% [at 11.4 µM]
Cc1ccc2c(c1)N(CCC(=O)NCc1cccnc1)C(=O)CO2,8.91 µM (active),–
O=C1CSC(c2ccccn2)N1c1ccc(Cl)c(Cl)c1 (stereo unspecified),3.55 µM (active),–
COc1ccc(-n2c(=O)c(-c3cccs3)nc3cnc(Oc4ccccc4)nc32)cc1,inactive,–
COc1ncc2nc(-c3cc(F)cc(F)c3)c(=O)n(CCC#N)c2n1,inactive,–
COC(=O)N1CCC2(CC1)CCN(c1ccncc1)CC2,inactive,–
Cc1cnc(CNc2ccnc(-c3ccccc3C(F)(F)F)n2)cn1,inactive,–

Structure (SMILES),AC50,"activity, negative = inhibition"
CO[C@]1(NC(=O)Cc2cccs2)C(=O)N2C(C(=O)O)=C(COC(N)=O)CS[C@H]21,inactive,–
COc1ccc(CN2C(=O)c3ccccc3C(/C=N\OCc3ccc(F)cc3)C2=O)cc1 (stereo unspecified),2.51 µM (active),–
C[C@@H](C(=O)O)[C@@H]1C[C@@]1(C)[C@@H](NC(=O)OCc1ccccc1)c1ccccc1,inactive,–
O=c1c(-c2cc(F)cc(F)c2)nc2cnc(N3CCOCC3)nc2n1C[C@H]1CCCO1,inactive,–
O=C(O)CSc1nc2ccccc2[nH]1,–,5.01% [at 11.4 µM]
COc1ccc(-c2cc(C(F)(F)F)nc(N3CCCCC3)n2)cc1OC,3.16 µM (active),–
Cc1[nH]n(C(C)(C)C)c(=O)c1Sc1ccc(Cl)cc1,3.98 µM (active),–
Nc1ncnc2c1nc(-c1ccccc1)n2[C@H]1O[C@@H](CO)[C@@H](O)[C@H]1O,–,-0.591% [at 11.4 µM]
Cc1cc(C)cc(N(CC(=O)NCCSc2ccccn2)S(=O)(=O)c2ccccc2)c1,2.24 µM (active),–
CS(=O)(=O)N1CCC2(CCCN(C(=O)Nc3cccc(F)c3)C2)CC1,inactive,–
CC1CCCCN1c1cc(C#N)c(C#N)cc1[N+](=O)[O-] (stereo unspecified),4.47 µM (active),–
N#Cc1cccc(-c2nc(NCc3ccccc3)c3ccccc3n2)c1,6.31 µM (active),–
COCCNc1nc(-c2ccc(C(=O)N(C)C)cc2)nc2ccccc12,inactive,–
O=C(NCC(c1cccnc1)N1CCOCC1)Nc1ccccc1 (stereo unspecified),17.8 µM (active),–
C=CCNC(=O)c1ccccc1Cl,inactive,–
CCN1CCN(CCCNC(=O)c2cc3cc4ccc(OC)cc4nc3o2)CC1,inactive,–
O=C(O)c1cc(N=Cc2ccccc2O)cc(C(=O)O)c1,–,8.41% [at 11.4 µM]
O=c1cc(-c2ccccc2)[nH]n1-c1ccc([N+](=O)[O-])cc1,8.91 µM (active),–
CCCCCCCCC(=O)NCc1cc(OC)c(O)cc1I,inactive,–
Cc1cccc(NC(=O)CCS(=O)(=O)c2cccc3nsnc23)c1C,14.1 µM (active),–
Cc1cc(Oc2ccc(-c3ccccc3)cc2)nc(N2CCOCC2)n1,14.1 µM (active),–
N[C@](CC1c2ccccc2Oc2ccccc21)(C(=O)O)[C@@H]1C[C@@H]1C(=O)O,inactive,–
CN(C)c1ncc2nc(-c3cc(F)cc(F)c3)c(=O)n(C[C@H]3CCCO3)c2n1,inactive,–
CC1CCN(CC(=O)N2c3ccccc3Sc3cc4ccccc4cc32)CC1,3.16 µM (active),–
